ChEMBL document CHEMBL3988442, “University of Dundee, Small-Polar-MMV Screening Library” (2021)
For some of these results: Potency and affinity values are given separately.

Key:
Parameters in all cases: scale not given: direction of the effect not stated beside the values
[1] = biological target: Protein translocase subunit SecA (Escherichia coli (strain K12)) (UniProt P10408); test: Assay to Identify E. coli SecA ATPase Inhibitors; format: functional; details: 30 µM
[2] = biological target: T1, Ubiquitin-activating enzyme e1, putative (Leishmania donovani (strain BPK282A1)) (UniProt E9BSI1); test: Leishmania donovani Ubiquitin Activating Enzyme (LdE1); format: functional; details: 30 µM
T1 sequence (whole entry): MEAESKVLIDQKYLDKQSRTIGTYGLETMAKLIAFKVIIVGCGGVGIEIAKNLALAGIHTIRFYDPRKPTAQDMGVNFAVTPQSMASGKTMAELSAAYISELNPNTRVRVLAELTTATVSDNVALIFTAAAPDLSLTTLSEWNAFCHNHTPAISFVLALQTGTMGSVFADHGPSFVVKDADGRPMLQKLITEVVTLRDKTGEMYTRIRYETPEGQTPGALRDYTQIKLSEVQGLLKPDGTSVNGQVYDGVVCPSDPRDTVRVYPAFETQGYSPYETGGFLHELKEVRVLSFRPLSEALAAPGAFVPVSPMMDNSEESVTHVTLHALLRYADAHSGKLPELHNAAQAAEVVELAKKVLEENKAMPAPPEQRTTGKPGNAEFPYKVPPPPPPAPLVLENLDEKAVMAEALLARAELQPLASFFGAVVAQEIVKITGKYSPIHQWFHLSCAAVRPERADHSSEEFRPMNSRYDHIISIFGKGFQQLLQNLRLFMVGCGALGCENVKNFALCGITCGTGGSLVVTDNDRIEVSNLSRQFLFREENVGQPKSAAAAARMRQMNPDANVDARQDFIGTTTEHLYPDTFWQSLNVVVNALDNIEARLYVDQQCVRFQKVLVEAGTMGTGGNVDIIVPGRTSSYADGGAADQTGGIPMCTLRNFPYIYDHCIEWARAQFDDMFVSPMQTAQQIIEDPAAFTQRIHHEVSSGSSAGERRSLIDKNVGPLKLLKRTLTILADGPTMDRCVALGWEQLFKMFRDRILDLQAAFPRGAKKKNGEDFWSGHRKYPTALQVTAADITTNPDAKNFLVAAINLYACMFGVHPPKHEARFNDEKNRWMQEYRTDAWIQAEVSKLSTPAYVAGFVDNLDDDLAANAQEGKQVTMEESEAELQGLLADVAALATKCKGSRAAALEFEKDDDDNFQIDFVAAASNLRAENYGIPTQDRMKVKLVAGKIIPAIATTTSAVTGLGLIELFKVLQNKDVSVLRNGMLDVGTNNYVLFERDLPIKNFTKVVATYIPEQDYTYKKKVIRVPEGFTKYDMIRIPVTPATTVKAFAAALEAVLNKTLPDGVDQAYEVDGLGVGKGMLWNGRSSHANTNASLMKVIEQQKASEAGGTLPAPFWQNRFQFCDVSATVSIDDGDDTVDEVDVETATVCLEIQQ

[3] = biological target: AMP-activated protein kinase, AMPK (Homo sapiens) (UniProt P54646+O43741+P54619+Q9UGJ0+Q9Y478+Q13131+Q9UGI9); test: AMP-dependent Kinase enzyme assay. An in vitro enzyme assay that detects ADP turnover that is directly proportional to AMPK activity. This uses naive AMPK that is activated during the assay with MK-8722; format: functional; details: 30 µM
[4] = biological target: Sialic acid-binding Ig-like lectin 9 (Homo sapiens) (UniProt Q9Y336); test: Hs-Siglec9 ALPHAscreen SOP 20170721; details: 10 µM
Chain of Sialic acid-binding Ig-like lectin 9 (Homo sapiens) (Q9Y336 whole entry): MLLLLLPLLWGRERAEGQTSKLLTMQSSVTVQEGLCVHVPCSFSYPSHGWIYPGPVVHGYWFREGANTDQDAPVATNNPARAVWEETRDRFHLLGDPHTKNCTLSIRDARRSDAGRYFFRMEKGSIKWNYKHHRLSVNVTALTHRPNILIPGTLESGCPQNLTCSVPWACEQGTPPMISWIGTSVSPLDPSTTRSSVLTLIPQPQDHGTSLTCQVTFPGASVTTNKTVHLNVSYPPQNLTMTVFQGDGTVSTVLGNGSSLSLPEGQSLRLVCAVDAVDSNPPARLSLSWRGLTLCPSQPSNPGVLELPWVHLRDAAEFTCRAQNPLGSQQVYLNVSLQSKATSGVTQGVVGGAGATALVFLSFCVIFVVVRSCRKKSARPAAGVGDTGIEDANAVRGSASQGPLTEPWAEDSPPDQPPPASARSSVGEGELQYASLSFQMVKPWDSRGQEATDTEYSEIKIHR

[5] = tested on: Trypanosoma cruzi; test: Trypanosoma cruzi phosphomannomutase and mannose-1-phosphate guanylyltransferase assay; format: functional; details: 10 µM
[6] = biological target: T2, Arginase-2, mitochondrial (Homo sapiens) (UniProt P78540); test: in vitro enzyme assay to detect the production of urea directly proportional to the activity of Arginase II; format: functional; details: 33.3 µM; also: in the data most compounds retested in dose-response had high values
T2 sequence (whole entry): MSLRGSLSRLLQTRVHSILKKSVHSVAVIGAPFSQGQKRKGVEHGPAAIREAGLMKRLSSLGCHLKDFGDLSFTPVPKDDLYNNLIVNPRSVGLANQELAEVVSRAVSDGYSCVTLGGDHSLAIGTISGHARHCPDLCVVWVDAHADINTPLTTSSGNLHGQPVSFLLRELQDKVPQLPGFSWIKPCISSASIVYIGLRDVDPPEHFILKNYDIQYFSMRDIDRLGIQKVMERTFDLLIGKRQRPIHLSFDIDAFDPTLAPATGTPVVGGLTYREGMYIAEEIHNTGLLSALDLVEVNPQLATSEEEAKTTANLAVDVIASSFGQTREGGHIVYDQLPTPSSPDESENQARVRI

[7] = biological target: T3, Proteasome subunit beta (Trypanosoma cruzi) (UniProt O96673); test: Trypanosoma cruzi proteasome chymotrypsin-like activity (TcProtChymo) assay.; also: in the data most compounds retested in dose-response had high values; format: functional; details: 9.37 µM
T3 sequence (whole entry): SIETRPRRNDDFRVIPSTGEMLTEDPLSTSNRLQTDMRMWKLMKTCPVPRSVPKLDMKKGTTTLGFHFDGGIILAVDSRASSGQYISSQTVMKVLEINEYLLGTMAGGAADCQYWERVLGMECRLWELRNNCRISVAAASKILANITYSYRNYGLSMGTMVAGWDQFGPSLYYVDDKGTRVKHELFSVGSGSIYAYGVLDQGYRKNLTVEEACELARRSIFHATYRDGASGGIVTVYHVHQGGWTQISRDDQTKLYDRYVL

[8] = species on record: Homo sapiens; test: To identify inhibition of the IFN signalling (Jak-Stat) pathway via expression of an eGFP reporter gene under the control of an IFN-stimulated response element (ISRE) containing MxA promoter.; format: functional; details: 30 µM
[9] = biological target: T4, Tyrosyl-tRNA synthetase, putative (Trypanosoma cruzi (strain CL Brener)) (UniProt Q4DSP6); test: Trypanosoma cruzi tyrosyl tRNA synthetase (TcYRS) _High Tyrosine SOP; format: functional; details: 30 µM; also: in the data most compounds retested in dose-response had high values
T4 sequence (whole entry): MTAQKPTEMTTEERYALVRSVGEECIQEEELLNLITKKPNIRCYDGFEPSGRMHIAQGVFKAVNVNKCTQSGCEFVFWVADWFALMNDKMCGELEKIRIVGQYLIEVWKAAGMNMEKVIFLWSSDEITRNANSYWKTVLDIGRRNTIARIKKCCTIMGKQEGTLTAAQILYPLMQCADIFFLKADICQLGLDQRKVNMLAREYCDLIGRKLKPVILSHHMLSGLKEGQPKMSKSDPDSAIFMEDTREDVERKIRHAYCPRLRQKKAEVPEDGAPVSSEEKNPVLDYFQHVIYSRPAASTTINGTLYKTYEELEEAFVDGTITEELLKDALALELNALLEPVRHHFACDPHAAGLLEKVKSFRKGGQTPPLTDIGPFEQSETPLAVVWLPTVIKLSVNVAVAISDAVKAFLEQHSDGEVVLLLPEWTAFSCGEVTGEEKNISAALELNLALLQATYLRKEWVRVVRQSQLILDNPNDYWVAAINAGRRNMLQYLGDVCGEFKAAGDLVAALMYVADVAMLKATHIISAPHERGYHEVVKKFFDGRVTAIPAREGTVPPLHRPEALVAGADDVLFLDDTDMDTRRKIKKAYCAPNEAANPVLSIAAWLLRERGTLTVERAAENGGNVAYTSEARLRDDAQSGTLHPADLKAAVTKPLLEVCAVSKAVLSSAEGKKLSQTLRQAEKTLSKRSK

[10] = biological target: T4, Tyrosyl-tRNA synthetase, putative (Trypanosoma cruzi (strain CL Brener)); test: Trypanosoma cruzi tyrosyl tRNA synthetase (TcYRS) SOP; format: functional; details: 30 µM
[11] = biological target: Chromo domain-containing protein 1 (Saccharomyces cerevisiae (strain ATCC 204508 / S288c) (Baker's yeast)) (UniProt P32657); test: ScCHD-1 Enzyme Inhibition Assay; format: functional; details: 30 µM; also: in the data most compounds retested in dose-response had high values
Chain of Chromo domain-containing protein 1 (Saccharomyces cerevisiae (strain ATCC 204508 / S288c) (Baker's yeast)) (P32657 whole entry, the tested form may be a part): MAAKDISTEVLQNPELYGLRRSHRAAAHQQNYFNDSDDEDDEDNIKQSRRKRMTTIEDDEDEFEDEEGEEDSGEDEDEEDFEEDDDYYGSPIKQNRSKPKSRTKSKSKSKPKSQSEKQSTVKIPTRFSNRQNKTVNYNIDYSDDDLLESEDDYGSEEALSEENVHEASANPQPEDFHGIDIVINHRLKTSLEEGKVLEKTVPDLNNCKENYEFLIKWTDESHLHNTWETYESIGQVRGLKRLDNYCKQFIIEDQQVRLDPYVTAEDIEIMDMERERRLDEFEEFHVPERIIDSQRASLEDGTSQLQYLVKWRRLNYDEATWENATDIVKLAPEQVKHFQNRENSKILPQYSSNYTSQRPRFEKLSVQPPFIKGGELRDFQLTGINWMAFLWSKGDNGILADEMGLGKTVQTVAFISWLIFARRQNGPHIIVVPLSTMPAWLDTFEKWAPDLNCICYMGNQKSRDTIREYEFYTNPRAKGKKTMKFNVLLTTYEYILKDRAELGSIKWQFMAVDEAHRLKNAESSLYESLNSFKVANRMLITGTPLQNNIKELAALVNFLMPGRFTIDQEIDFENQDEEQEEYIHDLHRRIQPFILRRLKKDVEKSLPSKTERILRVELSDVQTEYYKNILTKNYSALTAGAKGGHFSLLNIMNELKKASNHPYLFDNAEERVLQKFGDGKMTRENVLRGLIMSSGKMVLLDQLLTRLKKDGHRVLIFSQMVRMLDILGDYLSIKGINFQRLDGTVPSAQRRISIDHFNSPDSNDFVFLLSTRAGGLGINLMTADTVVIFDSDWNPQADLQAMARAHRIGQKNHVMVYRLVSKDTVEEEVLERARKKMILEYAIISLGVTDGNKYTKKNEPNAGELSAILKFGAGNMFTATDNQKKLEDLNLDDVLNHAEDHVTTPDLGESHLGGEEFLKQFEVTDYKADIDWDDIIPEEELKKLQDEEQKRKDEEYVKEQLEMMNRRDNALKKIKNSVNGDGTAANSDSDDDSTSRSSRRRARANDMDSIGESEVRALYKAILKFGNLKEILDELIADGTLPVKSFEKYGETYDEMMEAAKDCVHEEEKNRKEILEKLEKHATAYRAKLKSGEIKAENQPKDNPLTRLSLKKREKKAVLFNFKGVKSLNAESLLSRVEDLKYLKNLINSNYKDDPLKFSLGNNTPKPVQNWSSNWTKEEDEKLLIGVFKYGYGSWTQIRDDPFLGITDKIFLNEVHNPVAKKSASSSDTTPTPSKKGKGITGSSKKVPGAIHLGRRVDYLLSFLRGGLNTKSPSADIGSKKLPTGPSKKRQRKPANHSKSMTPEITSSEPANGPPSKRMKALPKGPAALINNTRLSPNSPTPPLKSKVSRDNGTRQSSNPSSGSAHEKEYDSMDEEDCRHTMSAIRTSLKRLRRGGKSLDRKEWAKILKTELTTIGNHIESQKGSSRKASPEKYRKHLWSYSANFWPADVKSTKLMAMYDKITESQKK

Chain of Protein translocase subunit SecA (Escherichia coli (strain K12)) (P10408 whole entry): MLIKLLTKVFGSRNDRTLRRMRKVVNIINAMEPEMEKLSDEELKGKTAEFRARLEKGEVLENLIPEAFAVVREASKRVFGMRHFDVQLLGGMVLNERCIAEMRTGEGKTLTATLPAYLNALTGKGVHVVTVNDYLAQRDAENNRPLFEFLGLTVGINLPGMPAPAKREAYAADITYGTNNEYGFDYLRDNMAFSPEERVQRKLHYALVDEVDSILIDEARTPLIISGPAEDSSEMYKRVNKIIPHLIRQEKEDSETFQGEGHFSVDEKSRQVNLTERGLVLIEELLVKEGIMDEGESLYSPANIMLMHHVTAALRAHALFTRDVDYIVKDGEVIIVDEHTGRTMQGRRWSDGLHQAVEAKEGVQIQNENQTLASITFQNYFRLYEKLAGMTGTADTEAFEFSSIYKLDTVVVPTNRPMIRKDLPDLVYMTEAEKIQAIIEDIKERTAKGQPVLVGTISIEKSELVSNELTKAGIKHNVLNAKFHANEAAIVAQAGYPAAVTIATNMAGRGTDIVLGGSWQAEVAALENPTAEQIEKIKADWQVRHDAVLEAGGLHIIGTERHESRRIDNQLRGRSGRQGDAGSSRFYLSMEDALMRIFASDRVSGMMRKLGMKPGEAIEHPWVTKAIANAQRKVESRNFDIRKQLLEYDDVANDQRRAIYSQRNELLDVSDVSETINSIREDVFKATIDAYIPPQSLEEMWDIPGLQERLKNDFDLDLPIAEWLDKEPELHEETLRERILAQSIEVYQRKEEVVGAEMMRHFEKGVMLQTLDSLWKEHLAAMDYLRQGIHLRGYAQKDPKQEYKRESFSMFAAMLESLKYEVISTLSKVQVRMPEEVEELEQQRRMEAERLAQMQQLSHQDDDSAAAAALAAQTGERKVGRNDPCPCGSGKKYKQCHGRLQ

| Compound | Percent Effect [1] [%] | Percent Effect [2] [%] | Percent Effect [3] [%] | Percent Effect [4] [%] | Percent Effect [5] [%] | Percent Effect [6] [%] | Percent Effect [7] [%] | Percent Effect [8] [%] | Percent Effect [9] [%] | Percent Effect [10] [%] | Percent Effect [11] [%] |
| --- | --- | --- | --- | --- | --- | --- | --- | --- | --- | --- | --- |
| Cn1cnc(-c2cc(C(=O)N3CCOCC3)c3ccccn23)c1 | -2.02 | 10.8 | 17.9 | -4.69 | -3.42 | 17.5 | 26.6 | -15.6 | 3.24 | 10.3 | -3.5 |
| Cc1n[nH]c(C2CN(C(=O)c3ccnc(C4CC4)n3)CCO2)n1 (stereo not given) | -1.78 | 10.4 | 5.44 | 10.3 | -0.0979 | 5.26 | 9.78 | -6.73 | 5.71 | -23.5 | -12.2 |
| Cc1cc(CC(=O)NCc2ccnc(OCC(F)(F)F)c2)no1 | -9.52 | -5.26 | 3.73 | -4.53 | -6.2 | -0.766 | 2.84 | 30.8 | 0.49 | 0 | -5.08 |
| CC(C)n1cc(C(=O)N2Cc3ccccc3OC3(CCOCC3)C2)cn1 | -4.16 | 9.46 | 5.88 | -5.24 | -8.1 | -9.05 | 14.5 | 28.1 | -3.23 | -1.3 | -13.3 |
| Cc1noc(C)c1CN1CCN(CC2CC2)c2ncccc2C1 | -0.988 | 5.33 | -0.194 | -3.6 | -5.71 | 3.5 | 4.49 | 23 | 4.25 | 8.97 | -3.22 |
| O=C(O)c1cc(S(=O)(=O)Nc2ccc(Cl)cc2)cc2c1OCCO2 | -4.18 | -8.86 | 4.72 | 2.13 | -2.97 | 4.09 | 8.75 | -2.12 | -18.8 | -15.2 | -21.4 |
| O=C(NCCN1CCC(c2cccs2)CC1)Nc1cccs1 | -5.82 | 0 | -3.98 | 20.2 | 4.7 | 1.36 | 14.6 | 10.4 | 12.9 | 17.5 | -2.26 |
| CC(C)c1nc2n(n1)CC(NCc1nnnn1C1CC1)CC2 (stereo not given) | -2.7 | 32.4 | -23.1 | 6.96 | 3.87 | -15.6 | 7.39 | 9.98 | 4.43 | 18.5 | -10.6 |
| COc1ccc2c(c1)CN(Cc1nc3ccsc3c(=O)[nH]1)CC2 | -2.79 | -5.06 | -0.628 | 14.2 | -1.79 | 1.9 | 2.05 | 24.5 | 3.45 | 1.27 | 21.3 |
| CCN1CCC(NC(=O)CN2CCCC2Cn2cncn2)CC1 (stereo not given) | -0.772 | 6.33 | -1.15 | -1.21 | -5.64 | 0.645 | 8.92 | 4.26 | 3.12 | 2.53 | -22.4 |
| CC1=N[C@@]2(CC[C@@H]3CN(CC(=O)N(C)C)C[C@@H]32)C(=O)N1CC(C)C | 3.62 | 12 | 42.2 | 1.63 | -8.25 | -20.6 | 9.43 | 24.2 | 1.06 | 0 | -8.72 |
| O=C(C1CC1)N1CCN(Cc2coc(-c3ccc(Cl)cc3)n2)CC1 | -5.03 | -7.79 | 1.6 | 13.9 | 8.8 | -1.42 | -3.38 | 43 | 3.88 | 0 | -5.59 |
| CN(Cc1ccc(Cl)c(Cl)c1)C(=O)CNC(N)=O | -3.49 | 10.5 | 9.37 | -5.68 | 3.6 | -13 | 17.4 | 2.07 | 4.25 | 15.6 | -1.83 |
| O=C(CCN1CCOC(Cn2cccn2)C1)NC1CCCC1 (stereo not given) | -6.8 | 19 | -3.66 | -3.31 | 3.59 | 0.215 | 15.4 | 4.11 | 8.33 | 5.06 | -15.2 |
| O=C(O)C(c1ccc2c(c1)OCO2)N1CCC(C(=O)N2CCCC2)CC1 (stereo not given) | -6.55 | 0 | -3.95 | 1.83 | -5.36 | -1.56 | 4.18 | 2.87 | 4.92 | 3.7 | -5.45 |
| NS(=O)(=O)CCNC(=O)C1(c2ccc(Br)cc2)CC1 | 2.05 | 7.79 | -1.42 | 6.68 | 4.23 | -13.8 | 13 | -0.291 | 2.15 | 16.1 | -2.63 |
| Cc1nc(NC2CCCC2)cc(C2CCN2C(=O)c2ccccc2)n1 (stereo not given) | -6.88 | 4.05 | 3.55 | 0.412 | 3.16 | -1.62 | 6.08 | -2.7 | 1.07 | 3.9 | -22.1 |
| CN(CC(F)(F)F)C(=O)C1CSCN1C(=O)OC(C)(C)C (stereo not given) | -2.64 | 2.74 | -4.74 | -3.23 | -3.33 | 2.27 | 11.9 | 2.3 | 1.07 | 7.5 | -1.01 |
| Cc1ccc2c(c1)OCCCC2NCc1nnc2n1CCCCC2 (stereo not given) | -3.75 | 2.7 | -4.22 | 17.1 | 5.57 | 2.23 | 0.772 | -5.39 | -15.1 | 6.17 | -11.7 |
| COc1cccc2c1ccn2CC(=O)N[C@@H](CCSC)C(=O)O | 1.36 | -1.33 | -55.8 | 3.95 | -0.197 | -7.57 | 11.5 | -11.4 | 4.23 | -30.8 | -0.515 |
